DT40 TDP1 CPT: growth inhibition of DT40 Tdp1-/-;hTDP1 cells with camptothecin (screen for TDP1 inhibitors). chicken DT40 Tdp1-/-;hTDP1 cells + 20 nM CPT, ATP luminescence, 48 h. Potency, µM (series often up to 46.2 µM), most hits filed as inhibitors. hit rate 12% among 420,000. AID 686979; also: nearly all actives have a fitted effect of over 55% in size
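Chicken DT40 Tdp1-/- cells complemented with human TDP1, 400 cells/well, exposed to compounds plus 20 nM camptothecin for at least 48 h at 37 C; viability read as ATP content by CellTiter-Glo luminescence.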
ELG1 repair inh: blocks ELG1-dependent DNA repair in HEK293T cells. Potency, µM (highest dose often 46.1 µM), hits mostly inhibitors. HEK293T ELG1-luciferase reporter, luminescence, 16 h; DNA damage induced by 5-fluorouridine. AID 504467. hit rate 2.3% among 330,000; also: nearly all actives have a fitted effect of over 55% in size
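Quantitative HTS, concentration-response format. 2,000 cells/well co-treated with 5-fluorouridine and compound, 16 hr in 5% CO2 at 37 °C; ONE-Glo luminescence read after 30 min.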
12-LOX inh: blocks human arachidonate 12S-lipoxygenase; hit rate 1.1% among 580,000; P18054; Potency, µM (top dose mostly 108 µM), hits mostly inhibitors; AID 1671190; purified 12hLO, xylenol orange hydroperoxide absorbance
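Hydroperoxide product was detected by ferrous iron/xylenol orange as the 573 to 405 nm absorbance ratio. Arachidonic acid at 40 uM (final) was turned over for 30 min at room temperature by 150 nM human 12hLO, pH 7.0 Hepes buffer, after 15 min compound preincubation.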
Gal4-VP16 FLuc: Gal4-VP16 reporter inhibition counter-screen | AID 2546 | Drosophila S2 Gal4-VP16 UAS-luciferase, luminescence, 20 h | Potency, µM (highest dose often 53.6 µM), hits mostly inhibitors | hit rate 3.5% among 310,000;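 also: Gal4-VP16 expression switched on by copper sulfate through the metallothionein promoter; nearly all actives have a fitted effect of over 50% in size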
RORg inh: ROR gamma (mouse) transcription inhibition | Potency, µM (top dose mostly 53.6 µM), usual class: inhibitors | hit rate 5.4% among 310,000 | AID 2551 | P51450 | Drosophila S2 Gal4-RORgamma UAS-luciferase reporter, 20 h; also: nearly all actives have a fitted effect of over 60% in size
Target sequence (P51450 whole entry, looked up, the tested form may be a part): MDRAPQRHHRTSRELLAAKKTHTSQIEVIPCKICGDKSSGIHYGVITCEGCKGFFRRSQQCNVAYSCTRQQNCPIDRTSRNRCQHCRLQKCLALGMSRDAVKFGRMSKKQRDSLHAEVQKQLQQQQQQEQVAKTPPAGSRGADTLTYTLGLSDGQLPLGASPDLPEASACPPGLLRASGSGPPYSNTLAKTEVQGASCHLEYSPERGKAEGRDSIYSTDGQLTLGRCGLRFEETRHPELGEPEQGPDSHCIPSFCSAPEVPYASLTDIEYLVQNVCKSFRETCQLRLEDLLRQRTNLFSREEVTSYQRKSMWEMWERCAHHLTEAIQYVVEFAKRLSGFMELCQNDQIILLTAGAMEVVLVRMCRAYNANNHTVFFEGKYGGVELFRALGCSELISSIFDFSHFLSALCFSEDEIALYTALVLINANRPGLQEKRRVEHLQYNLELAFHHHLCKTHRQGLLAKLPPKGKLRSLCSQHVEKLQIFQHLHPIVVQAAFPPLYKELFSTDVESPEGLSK
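In this cell-based reporter format, copper sulfate (700 uM final) drives Gal4–ROR gamma fusion expression from a metallothionein promoter in Drosophila Schneider cells; compounds preincubated 1 hr, reporter read after 20 hr at ambient temperature.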
TDP1 cell noCPT: qHTS for Inhibitors of human tyrosyl-DNA phosphodiesterase 1 (TDP1): qHTS in cells in absence of CPT; hit rate 15% among 420,000; AID 686978, 2013; Potency, µM (titrated, usually from 46.2 µM), most hits filed as inhibitors; DT40 Tdp1-/- hTDP1 cells, no CPT, ATP luminescence, 48 h; also: nearly all actives have a fitted effect of over 55% in size
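No-CPT arm: Tdp1-/-;hTDP1 DT40 cells (400/well) plus compounds, incubated ≥48 hr at 37 °C. Readout CellTiter-Glo luminescence.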
Hits are given with their value; – = inactive; ? = inconclusive; · = not tested or not shown; [ ] = another dose, or the depositor's remark. Rows were chosen to be rich in hits. Some 15% of all compounds tested hit in one or more screens of this group. Calls follow the shape of the dose curve; as a rule, active = well fitted curve in the direction sought with a large enough effect; inconclusive = small, poorly fitted or top-dose-only effect, or another doubt; inactive = no such curve, though single readings can be large; an effect the other way counts as inactive or inconclusive.

SMILES	DT40 TDP1 CPT	ELG1 repair inh	12-LOX inh	Gal4-VP16 FLuc	RORg inh	TDP1 cell noCPT
CCC(=O)N1CCC(Oc2ncccc2C(=O)N2CCOCC2)C1 (configuration not stated)	·	·	–	·	·	·
CCOC(=O)/C=c1/s/c(=C\c2c(OC)ccc3ccccc23)c(=O)n1CC(=O)NCC1CCCO1 (configuration not stated)	23µM	·	?	·	·	26µM
COCc1c(C(=O)OCC(=O)NCCN2C(=O)CSC2=O)oc2ccccc12	–	–	?	?	–	–
O=c1c2c(-c3cccs3)csc2ncn1-c1ccccc1	–	–	–	?	–	?
Cc1cc(OCc2nn[nH]n2)c2c(C)c(C)c(=O)oc2c1	·	·	–	·	·	·
CC(C)c1ccccc1NC(=S)NCc1ccncc1	–	–	–	–	–	–
CCCCCCn1c(N2CCCC2)nc2c1c(=O)n(C)c(=O)n2C	?	?	–	–	?	18µM
COc1ccc(NC(=S)NCc2ccco2)cc1	–	?	–	?	11µM	–
CCC(c1n[nH]c(=S)n1-c1ccccc1)N(C)C (configuration not stated)	–	–	–	–	–	–
N#Cc1ccc(CSc2nnc(-c3c[nH]c4ccccc34)n2-c2ccccc2)cc1	?	?	–	?	–	23.1µM
CCO[C@@H]1OC(C(=O)NCc2nc3ccccc3[nH]2)=C[C@H](c2coc3ccccc3c2=O)[C@H]1CCCO	–	·	–	·	·	–
CCCS(=O)(=O)c1ncc(Cl)c(C(=O)Nc2c(C(=O)Nc3ccccc3)oc3ccccc23)n1	2.1µM	·	–	·	·	2.6µM
Cc1ccc(C)c(NS(=O)(=O)c2cc(C(=O)Nc3ccccc3-c3ccccc3)ccc2C)c1	?	?	–	–	–	?
CCc1sc(C(=O)OCc2ccccc2C#N)cc1C	·	·	–	·	·	·
CCOc1ccc2[nH]c3c(NCCOC)ncnc3c2c1	?	?	–	–	–	–
O=C(NC1CCCCC1)C(c1ccccc1)n1c(=O)c(-c2cc3ccccc3[nH]2)nc2ccccc21 (configuration not stated)	?	·	–	·	·	?
COc1ccc(-c2sc3ccc(OC)cc3c2-c2ccc(O)cc2)cc1	?	23µM	?	·	·	?
Cc1ccc(OCCC(=O)N2CCN(c3ccc(O)cc3)CC2)cc1	?	7.3µM	?	–	–	16µM
Cc1cc(-c2ccnc(-n3ncc(C(=O)NCC4COCCO4)c3C)n2)c(C)s1 (configuration not stated)	?	·	–	·	·	4.1µM
COC(=O)c1ccc2c(=O)n(CCCCCC(=O)O)c(=O)[nH]c2c1	–	–	–	16µM	10µM	–
COC(=O)c1c(NC(=O)CCl)sc(C(=O)N2CCOCC2)c1C	?	?	–	1.8µM	10µM	5.2µM
O=C(CCCSc1nc2ccccc2s1)NCc1ccccc1F	·	·	–	·	·	·
CCOC(=O)c1[nH]cc(-c2ccccc2)c1N1CCOCC1	16µM	?	?	–	–	29µM
CCCNC(=O)C1CCCN(S(=O)(=O)c2ccc3c(c2)CC(C)N3C(=O)C2CC2)C1 (configuration not stated)	?	?	–	–	–	?
CCOc1ccc(-c2cc(C(=O)N3CCOCC3)c3ccccc3n2)cc1	·	·	–	·	·	·
SMILES	DT40 TDP1 CPT	ELG1 repair inh	12-LOX inh	Gal4-VP16 FLuc	RORg inh	TDP1 cell noCPT
O=C1C=C(c2cccs2)C[C@H](c2ccccc2)[C@H]1n1nnc([N+](=O)[O-])n1	2.6µM	–	?	–	?	2.9µM
COc1ccc(-c2ccc3nc(-c4cc(C)cc(C)c4)oc3c2)c(OC)c1OC	·	·	–	·	·	·
O=C(NCCN1CCOCC1)c1sc2cc(Cl)ccc2c1Cl	–	?	–	–	–	?
CCOC(=O)C1CCC(CNC(=O)N2CCCC2c2ccc(C)cc2)CC1 (configuration not stated)	·	·	–	·	·	·
COc1ccccc1NC(=O)c1oc2ccccc2c1NC(=O)c1ccc(S(=O)(=O)N(C)C)cc1	?	·	–	·	·	?
COc1cc(-c2cc(N)n(S(=O)(=O)c3ccc(F)cc3)n2)cc(OC)c1OC	16µM	–	–	?	?	18µM
Cc1cc(=O)oc2cc(OCC3CC(c4ccc(Cl)cc4)=NO3)ccc12 (configuration not stated)	28.2µM	?	–	–	–	?
Cn1cc(/C=N/n2cnc3sc4c(c3c2=O)CCCC4)c2ccccc21	13µM	–	–	–	–	10µM
CCN1C(=O)[C@H]2[C@@H](c3ccc(SC4CCCCC4)cc3)N[C@@](CC(C)C)(C(=O)OC)[C@H]2C1=O	?	–	–	·	·	21µM
O=C1NN=C(c2ccc(Br)cc2)CC1c1ccc(Cl)cc1 (configuration not stated)	?	–	40µM	–	–	?
Cc1ccc(-c2ccc3nnc(CNC(=O)c4ccco4)n3n2)cc1	·	·	–	·	·	·
CCOC(=O)C1(CCCc2ccccc2)CCN(Cc2ccn[nH]2)CC1	?	–	–	–	–	?
Cc1cc(C)cc(NS(=O)(=O)c2ccc3c(c2)CCCN3C(=O)C2CCC2)c1	23µM	·	–	·	·	21µM
S=C(NCCCc1ccccc1)Nc1ccc(Cl)cc1	?	–	39.8µM	5.01µM	4.47µM	?
O=C(COC(=O)c1cccc(NC(=O)c2cccs2)c1)c1ccccc1	·	·	–	·	·	·
O=C(NCc1cccnc1)C1CC(c2ccc(Cl)c(Cl)c2)=NO1 (configuration not stated)	?	–	–	–	?	21µM
CCN(CC)S(=O)(=O)c1ccc2c(c1)N(CC(=O)N1CCN(c3ccccc3F)CC1)C(=O)CO2	·	·	–	·	·	·
CCCc1nc2ccccc2c(C(=O)OCC(=O)Nc2ccc(S(=O)(=O)N3CCOCC3)cc2)c1CC	16µM	21µM	–	–	?	16µM
O=C(CSc1nc2c([nH]c3ccccc32)c(=O)n1-c1ccc(F)cc1)NC1CCCCC1	14.6µM	·	–	·	·	?
Cc1nnc(N2CCC(C(=O)NCc3ccc(F)cc3)CC2)c2nn(-c3ccc(Cl)cc3)c(C)c12	16µM	·	?	·	·	?
CC1CC(C)CN(C(=O)COC(=O)c2ccc3c(c2)OCO3)C1 (configuration not stated)	–	?	–	·	·	–
CN1CCN(c2ccccc2NC(=O)c2ccc(-c3cccc([N+](=O)[O-])c3)o2)CC1	?	?	–	–	–	15µM
Cc1cccc(NC(=O)c2ccc([N+](=O)[O-])s2)c1C	15µM	?	–	?	–	21µM

Screening results deposited in PubChem by National Center for Advancing Translational Sciences (NCATS).
